In the library only some 1.8% were active in any assay of this set; here they are far more common.
ugtP null kill – compounds lethal to S. aureus RN4220 ugtP deletion mutant. OD600 growth, 16 h. growth inhibition, % (concentration not given with the values). 0.54% of 330,000 active. AID 1259309; in the data active means growth inhibition above about 68%;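 further: plate controls were untreated wells for no effect and antibiotic for full effect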
PfHsp40 rescue – restores yeast growth despite PfHsp40 toxicity; 0.68% of 340,000 active; S. cerevisiae expressing PfHsp40, growth rescue, ATP luminescence; AID 504582; growth rescue, % at 12.5 µM; in the data active means growth rescue above about 28%, passing the limit was not always enough;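 further: yeast W303a lacking pdr1 and pdr3 grown in galactose medium; growth measured after three days at 30 °C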
PrPC TRFRET – inhibitors of human cell surface prion protein PrPC; inhibition, % at 13.8 µM; AID 720596; 0.43% of 370,000 active; TR-FRET read-out; in the data active means inhibition above about 24%; further: 0% = median of the test wells and 100% = reference compound wells
DUSP3 inh – blocks human VHR1 dual specificity phosphatase; P51452; recombinant VHR phosphatase, pNPP absorbance; inhibition, % at 13.3 µM; 0.52% of 290,000 active; in the data active means inhibition above about 50%
Target sequence (P51452 whole entry, looked up): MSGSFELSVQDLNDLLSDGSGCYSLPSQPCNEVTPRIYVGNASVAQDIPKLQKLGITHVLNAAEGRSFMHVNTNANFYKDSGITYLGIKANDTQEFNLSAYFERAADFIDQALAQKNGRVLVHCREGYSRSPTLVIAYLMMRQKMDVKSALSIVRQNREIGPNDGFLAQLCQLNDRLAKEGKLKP
RN4220 kill – kills Staphylococcus aureus RN4220 | S. aureus RN4220 growth, OD600, 16 h | inhibition, % (concentration not given with the values) | 0.33% of 330,000 active; in the data active means inhibition above about 85%;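 further: plate controls were untreated cells for no effect and reference antibiotic for full effect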
Active calls of the source: *; ? = inconclusive; nt = no result shown.

SMILES | ugtP null kill | PfHsp40 rescue | PrPC TRFRET | DUSP3 inh | RN4220 kill
COC(=O)Nc1ccc(S(=O)(=O)NNC(=O)c2c(O)c3ccccc3[nH]c2=O)cc1 | 10.4 | 51.7* | 2.8 | 6.0 | 1.7
O=C(Nc1cc(C(F)(F)F)ccc1N1CCOCC1)c1ccc(F)cc1 | -6.0 | -0.2 | 5.5 | 12.1 | -19.6
O=C(O)c1ccn2c(C(=O)c3ccc(Cl)cc3)c(-c3ccccc3)cc2c1 | nt | 71.6* | -0.7 | 8.5 | nt
ON=Cc1cccn1-c1ccc(O)cc1 | -4.8 | nt | nt | nt | 3.1
Cc1ccc(CS(=O)Cc2ccc(C(=O)N3CCN(c4ccc(F)cc4)CC3)o2)cc1 (stereo not given) | 29.5 | 0.4 | 1.6 | -3.6 | -3.3
CN1C(=O)N(C)C(=O)C2(Cc3cc(N)ccc3N3CCN(c4ccccc4F)CC32)C1=O (stereo not given) | nt | nt | -0.1 | 15.3 | nt
Cc1nnc(NC(=O)CN2CC(C)OC(C)C2)s1 (stereo not given) | 4.6 | 28.3* | -3.4 | 13.4 | 2.4
Cc1c(O)c(C)c2c(c1O)C(=O)CC(c1ccccc1)O2 (stereo not given) | -21.9 | nt | nt | nt | 4.9
Cc1ccc(NC(=S)NC(=O)C2CCCC2)c(Br)c1 | 93.1* | 118.8* | -2.5 | nt | 6.8
CN(C)N=Cc1ccc([N+](=O)[O-])cc1[N+](=O)[O-] | -0.3 | nt | nt | nt | 5.5
COc1cccc(C(=O)Nc2nnc(-c3ccc(Cl)cc3)o2)c1 | 99.9* | 2.2 | 5.6 | 10.4 | 99.2*
COc1ccccc1C1CC(=O)Oc2cc(C)c(Br)c(C)c21 (stereo not given) | 85.6* | -1.8 | 1.3 | nt | -3.0
CC(C)N(Cc1cnn(C)c1)C(=O)c1ccc(OC2CCN(Cc3ccccn3)CC2)cc1 | 3.5 | -0.1 | -4.4 | 56.8* | 4.8
COc1ccc(C(=O)/C(=C\c2ccco2)N2C=CC=CC2=C(C#N)C#N)cc1 | 29.6 | -1.3 | nt | 35.6 | 30.4
CCN1C(=O)C2C(c3ccc(-c4ccc(Cl)c(Cl)c4)cc3)N[C@@](C)(C(=O)OC)C2C1=O (stereo not given in full) | 1.7 | nt | nt | nt | -4.3
CC(C)(C)C(=O)NC(=S)NNC(=O)c1sc2ccccc2c1Cl | 97.4* | ? | nt | -26.0 | 93.9*
Nc1nc(-c2c[nH]c3ccccc23)cs1 | -11.6 | 1.6 | -3.9 | 7.9 | 3.4
CCC(C)Sc1cc(-c2nc3ccccn3c2NC2CCCCC2)ccc1OC (stereo not given) | 98.8* | ? | 7.4 | nt | 100.1*
Cc1ccc(OCC(=O)N/N=C\c2c(C)[nH]n(-c3ccccc3)c2=O)c([N+](=O)[O-])c1 | nt | 154.8* | -1.7 | 56.2* | nt
CCOC(=O)C1C2COc3cc(OC)ccc3C2N2C(=O)c3cc(OC)ccc3NC(=O)[C@@]12C (stereo not given in full) | 0.9 | nt | nt | nt | 4.2
CCOc1ccccc1CN1CCC(N2CCC(C(=O)NC3CC3)CC2)CC1 | 3.9 | 30.3* | -8.3 | -5.9 | 2.7
CCOc1ccc2nc(SCc3ccc(OC)cc3)sc2c1 | 90.2* | -0.5 | 0.2 | 7.3 | 7.1
Cc1ccccc1-[n+]1c(-c2ccccc2)cc(-c2ccccc2)cc1-c1ccccc1 | 100.5* | 4.9 | 7.8 | nt | 99.8*
CC(C)(C)c1csc(NC(=O)Cc2cccs2)n1 | 7.3 | 0.1 | 4.1 | 1.1 | -1.0
Cc1cc(C)nc(SCc2ccc(Cl)cc2)n1 | 6.5 | 0.2 | -2.8 | -14.6 | 2.5
SMILES | ugtP null kill | PfHsp40 rescue | PrPC TRFRET | DUSP3 inh | RN4220 kill
O=C1c2cccc3cccc(c23)C(=O)N1CCN1CCN(C(=S)Nc2ccccc2)CC1 | 97.8* | 0.2 | -36.2 | 4.0 | 92.7*
Nc1ncc(S(=O)(=O)c2ccc([N+](=O)[O-])cc2)s1 | 96.3* | 0.1 | -13.2 | nt | 97.6*
C=CCc1cc(C=O)cc(OCC)c1OCc1ccc(Cl)cc1 | 99.3* | -1.3 | 3.6 | -7.9 | -17.1
O=C(O)CCC(=O)N1N=C(c2ccc(Br)cc2)CC1c1ccc(Br)cc1 (stereo not given) | nt | 0.6 | 3.9 | 55.5* | nt
CCc1cccc2sc(N3CCN(C(=O)c4ccc([N+](=O)[O-])o4)CC3)nc12 | 99.0* | 38.7* | nt | nt | 99.7*
Cc1ccc(NC(=O)CSc2nsc(SCC(=O)Nc3ccc(C)cc3C)c2C#N)c(C)c1 | nt | 54.8* | -0.3 | 18.1 | nt
O=C(CSc1ccc(-c2ccccn2)nn1)c1ccc(F)cc1 | 0.0 | 6.1 | 1.8 | 15.4 | 1.5
COc1cccc(C=NNC(N)=S)c1OS(=O)(=O)c1ccccc1 | -1.8 | nt | nt | nt | 4.1
COc1ccc(CCNC(=O)c2c(O)c3ccccc3[nH]c2=O)cc1OC | 2.9 | 0.7 | -6.1 | nt | 0.7
O=C(Nc1ccn(Cc2c(F)c(F)cc(F)c2F)n1)c1ccc(COc2ccccc2Cl)cc1 | 3.1 | -0.5 | nt | 27.0 | 4.9
Cc1ccc2c(c1)C(=O)N1[C@H]3c4ccccc4OC[C@@H]3[C@H](c3ccccc3)[C@]1(C)C(=O)N2 | nt | 128.1* | nt | nt | nt
CCOc1ccccc1NC(=O)CC1Nc2cc(C)c(C)cc2NC1=O (stereo not given) | -5.1 | 49.3* | 4.4 | 17.0 | -1.7
COc1ccc(NC(=O)NNC(=O)c2cc3ccccc3cc2O)cc1 | -1.7 | 90.2* | -4.4 | 1.8 | 4.1
O=c1c2cc(Br)ccc2nc(-c2ccccc2)n1O | nt | 128.0* | 7.2 | 18.2 | nt
Cc1ccc(C(=O)NC(=S)Nc2ccccc2C(F)(F)F)cc1C | 69.5 | 32.1* | -0.5 | 21.9 | -6.4
CCCCCC/C(=N/O)c1ccccn1 | nt | 161.9* | -5.3 | 13.6 | nt
O=C1c2ccccc2C(O)N1c1ccc(Cl)cc1 (stereo not given) | -7.4 | -1.0 | -5.0 | 41.9 | -6.0
CCOc1cc(/C=N/O)cc(Br)c1OCc1ccc(Cl)cc1 | nt | 15.5 | 7.8 | 2.2 | nt
CCOC(=O)N=Nc1c(O)n(CC(=O)OC)c2ccccc12 | -1.2 | 1.4 | -14.5 | -19.7 | -1.5
CCS(=O)(=O)N1CCC(C(=O)NC2CCCCC2)CC1 | 13.1 | -0.1 | 3.0 | 17.0 | 3.3
CC(=O)NNC(=O)c1[nH]c2ccc(Br)cc2c1-c1ccccc1 | -20.9 | 7.3 | 9.7 | -2.4 | 1.0
O=C(c1ccc(N2CCN(C(=O)c3ccccc3Br)CC2)cc1)c1cccc(F)c1 | 6.9 | 34.4* | 5.9 | 5.4 | -0.4
Cc1[nH]nc(C(=O)NN=Cc2ccccc2Cl)c1N=NN(C)C | nt | 41.3* | 0.2 | nt | nt
COc1ccc(CNCc2cc3c(cc2[N+](=O)[O-])OCO3)cc1 | 12.2 | -0.4 | -20.6 | 53.0* | 4.1
O=C(C[n+]1cccc(Br)c1)c1ccc(-c2ccccc2)cc1 | 1.9 | 54.3* | -2.5 | -2.4 | -1.2
C=C1C[C@H]2[C@@H]3CCc4cc(OC)ccc4[C@H]3CC[C@]12C | nt | -0.3 | 3.6 | nt | nt
CC(=NNC(=O)c1nn(C)c(C)c1Br)c1ccc(NC(=O)C2CCCC2)cc1 | 4.1 | nt | nt | nt | 1.6
S=C(NCc1ccco1)NC1CCCc2ccccc21 (stereo not given) | 11.1 | -0.3 | 10.9 | 27.4 | -0.8
O=C(NC1CCCCC1)C1CCN(C(=O)NCc2ccccc2)CC1 | 2.5 | 1.2 | -5.1 | 21.3 | -0.3
COc1ccc(-n2c(-c3ccccc3)cc3c2CCCC3=O)cc1 | 8.0 | 133.6* | nt | 10.3 | -4.7

Screening results from PubChem BioAssay.
